# Compound activity (PubChem)
# PLC-beta3 inh: human PLC-beta3 inhibitors, primary screen, biochemical, fluorescence; 0.18% of 370,000 active; 1-phosphatidylinositol 4,5-bisphosphate phosphodiesterase beta-3 (Homo sapiens), Q01970; inhibition, % at 12.2 µM; Purified PLC-beta3, fluorogenic substrate; AID 720704, 2013;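 also: 0% = median of compound wells on plate and 100% = full blocker control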
# PLCg1 inh: PLC-gamma1 enzyme inhibitors, primary screen, biochemical, fluorescence, purified enzyme. 1-phosphatidylinositol 4,5-bisphosphate phosphodiesterase gamma-1 (Homo sapiens), P19174. fluorogenic substrate. inhibition, % at 12.2 µM. 0.84% of 370,000 active; in the data active = inhibition above about 9.5%
# LEDGF integ inh: blockers of LEDGF/p75-dependent integrase strand transfer – biochemical, TR-FRET, high throughput, primary screen; HIV-1 integrase (with human LEDGF/p75); TR-FRET IN-LEDGF/p75 DNA integration, Eu/Cy5; inhibition, % at 3.7 µM; 0.64% of 370,000 active; AID 743269, 2014;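 active = inhibition above the screen-wide mean plus 3 SD, cut at about 13% in these data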;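 also: signal is the Cy5 over europium emission ratio at 671 and 618 nm; 0% = plate median of compound wells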
# UHRF1 binding: UHRF1 methylated DNA binding inhibitors, primary screen, counter-screen for MBD2 inhibitor project, biochemical, TR-FRET, human UHRF1, single concentration. E3 ubiquitin-protein ligase UHRF1 (Homo sapiens), Q96T88. UHRF1 binding to methylated oligo. inhibition, % at 4.4 µM. 0.75% of 370,000 active; in the data active = inhibition above about 21%;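 also: UHRF1 SRA domain binding a hemimethylated CpG hairpin DNA probe; 0% = median of test compound wells and 100% = reference inhibitor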
# Target sequence (Q96T88 whole entry, looked up, the tested form may be a part): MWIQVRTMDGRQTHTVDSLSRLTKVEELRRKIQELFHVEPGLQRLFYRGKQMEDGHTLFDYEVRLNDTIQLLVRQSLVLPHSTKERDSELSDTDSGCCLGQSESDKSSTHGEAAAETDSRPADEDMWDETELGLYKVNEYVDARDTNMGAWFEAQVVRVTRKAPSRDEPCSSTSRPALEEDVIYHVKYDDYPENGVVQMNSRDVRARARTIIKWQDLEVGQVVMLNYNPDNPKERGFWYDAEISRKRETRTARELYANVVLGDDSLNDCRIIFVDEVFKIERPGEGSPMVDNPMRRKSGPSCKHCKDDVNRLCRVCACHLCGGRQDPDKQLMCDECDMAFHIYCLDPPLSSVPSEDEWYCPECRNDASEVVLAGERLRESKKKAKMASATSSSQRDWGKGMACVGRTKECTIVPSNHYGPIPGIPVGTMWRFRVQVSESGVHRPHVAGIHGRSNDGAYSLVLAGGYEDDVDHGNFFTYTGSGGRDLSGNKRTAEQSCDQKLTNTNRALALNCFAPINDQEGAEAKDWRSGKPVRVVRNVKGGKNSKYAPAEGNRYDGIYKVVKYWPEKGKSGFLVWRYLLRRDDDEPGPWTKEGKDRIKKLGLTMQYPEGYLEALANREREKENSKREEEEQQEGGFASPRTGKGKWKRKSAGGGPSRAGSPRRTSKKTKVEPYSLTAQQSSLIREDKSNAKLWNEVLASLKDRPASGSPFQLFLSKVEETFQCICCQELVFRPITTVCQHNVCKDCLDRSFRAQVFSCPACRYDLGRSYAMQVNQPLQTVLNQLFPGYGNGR
# MBD2 DNA inh: inhibitors of MBD2 binding to methylated DNA, primary screen, biochemical, TR-FRET, DNA-binding domain, human. Methyl-CpG-binding domain protein 2 (Homo sapiens), Q9UBB5. MBD2 binding to methylated oligonucleotide. inhibition, % at 4.4 µM. 0.31% of 370,000 active. AID 686964, 2013; in the data active = inhibition above about 13%
# PLCg1 ctr: PLC-gamma1 enzyme inhibitors, counter-screen for PLC-beta3 inhibitor project, biochemical, fluorescence; shares compounds with PLCg1 inh; purified PLC-gamma1, fluorogenic substrate; inhibition, % at 12.3 µM; 3.1% of 3,300 active; in the data active = inhibition above about 9.5%
# PLCb3 confirm: PLC-beta3 inhibitor confirmation, biochemical, fluorescence, purified enzyme; shares compounds with PLCg1 inh; fluorogenic substrate fluorescence; inhibition, % at 12.3 µM; 1% of 3,300 active; AID 743261, 2014
# Numbers without * were called inactive; / = not tested or not shown. Most compounds without a hit are left out; they make up all but 2.4% or so of the library. Rule as the data show it, unless noted: active = inhibition above about 11%; inactive = the rest.
SMILES,PLC-beta3 inh,PLCg1 inh,LEDGF integ inh,UHRF1 binding,MBD2 DNA inh,PLCg1 ctr,PLCb3 confirm
CS(=O)(=O)N(CC(=O)NCCSCc1ccccc1Cl)c1ccc(F)cc1,0,13*,5,2,2,-4,-2
O=C(NCc1ccco1)C1CCCN(S(=O)(=O)c2cccs2)C1 (stereo not drawn),2,3,4,4,0,/,/
CCOc1ccc(CCNC(=O)CCn2cccc2)cc1OCC,5,11*,0,1,-5,-3,2
C=CCn1c(SCC(=O)Nc2ccccc2-c2ccccc2)nnc1-c1ccccc1,10,13*,2,3,1,-1,2
c1ccc2c(C(c3nnnn3-c3ccc4c(c3)OCCO4)N3CCCC3)ccnc2c1 (stereo not drawn),-5,-6,-1,-6,-4,/,/
COCCNC(=O)C(c1ccc(F)cc1)N(CCOC)C(=O)CCC(=O)Nc1nccs1 (stereo not drawn),-4,3,2,15,4,/,/
Cc1c(-c2nnc(SCC(=O)O)n2-c2ccccc2Br)nnn1-c1ccccc1,2,14*,0,4,-3,-7,-27
C=CCN1[C@@H](Cc2ccccc2)COc2cccc(F)c2S1(=O)=O,2,1,-1,-1,1,/,/
CC[C@@H](CCC1CCCCC1)CN(c1ccccc1)S(C)(=O)=O,1,3,-2,0,-6,/,/
CC1=NN(c2ccc(Cl)cc2)C(=O)C1,8,13*,2,16,3,-6,-3
COc1ccc(CN2CCN(C)CC2)cc1OCc1ccccc1,4,11*,-5,6,6,-3,-2
O=C(Cc1ccccc1Cl)NCCN1C(=O)C2C3C=CC(C3)C2C1=O (stereo not drawn),1,9.9*,5,-2,7,0,0
COCCNC(=O)c1c(N)[nH]c(C(=O)c2ccc(Br)cc2)c1-c1c(OC)ccc2ccccc12,-16,-11,-2,-4,-1,/,/
NC(=O)CCn1nc(-c2ccc(Cl)cc2)c2ccccc2c1=O,2,12*,3,0,-2,-7,-7
CCOc1ccc(-c2n[nH]c(C)c2Oc2ccccc2OC)c(O)c1,3,9.6*,-1,2,5,-4,-2
Cc1ccc(NC(=O)NCCCN2CCCC2=O)cc1Cl,-5,5,4,1,8,/,/
C[C@H]1O[C@@H](n2c3ccc(Cl)cc3c3ccc4c5cc(Cl)ccc5[nH]c4c32)[C@H](O)[C@H](O)[C@H]1O,-8,-4,0,1,0,/,/
COc1cccc(C(=O)N2CCOCC2)c1,5,11*,4,5,-2,-2,0
O=C(OCc1ccccc1Cl)c1cc([N+](=O)[O-])ccc1N1CCOCC1,3,14*,2,4,5,0,2
CCc1ccc(CCNC(=O)OCCCN2CCC3(CCC(C)CC3)C2=O)cc1 (stereo not drawn),2,-1,-2,0,-7,/,/
Cc1ccc(-n2c(SCc3cccc(F)c3)nc3ccccc3c2=O)cc1,-3,-3,-2,-1,-4,/,/
Cc1cc(C(=O)N2CCCC(C(=O)c3cccc4ccccc34)C2)nc(C)n1 (stereo not drawn),-1,10*,6,-1,-3,-2,-4
CCOc1ccc(CNC(=O)CCS(=O)(=O)c2ccc3c(c2)oc(=O)n3C)cc1,-4,7,5,18,-1,/,/
O=C1CN(C(=O)COC(=O)c2ccc(Br)o2)c2ccccc2N1,-16,-11,-7,0,7,/,/
CC(NCc1ccco1)C(=O)N1CCN(c2ccc(F)cc2)CC1 (stereo not drawn),7,7,1,2,1,/,/
SMILES,PLC-beta3 inh,PLCg1 inh,LEDGF integ inh,UHRF1 binding,MBD2 DNA inh,PLCg1 ctr,PLCb3 confirm
c1ccc(-c2ccc(C3=Nn4c(nnc4-c4ccccn4)SC3)cc2)cc1,-3,0,-2,-1,8,/,/
Cc1nc(C(F)(F)F)ccc1C(=O)N1CCCCCC1(C)C(=O)NCC(C)C (stereo not drawn),7,16*,1,4,-2,-3,3
COc1ccc(OCCCC(=O)NCc2ccco2)cc1,8,15*,1,2,-8,-1,4
Cc1ccc2occ(/C=N/NC(=O)c3ccc(Cl)cc3)c(=O)c2c1,-4,0,0,1,3,/,/
CC(C)c1onc(C(=O)N2CCCCCC2)c1[N+](=O)[O-],4,15*,4,6,-2,-3,-1
CCOC(=O)c1c(C)[nH]c(N=Nc2ccc(C)cc2C)c1C,4,1,7,1,3,/,/
Cc1cc(OCC(C)CN2CCC(C(O)(c3ccccc3)c3ccccc3)CC2)ccc1Br (stereo not drawn),-5,0,-4,0,-3,/,/
O=C(CSc1nc2sc3c(c2c(=O)n1-c1ccc(Cl)cc1)CCCC3)c1ccccc1Cl,1,0,-1,0,-1,/,/
N#CCC[C@H]1CC[C@]2(CCCN(C(=O)c3ccccc3)C2)O1,1,4,-3,3,5,/,/
Cc1ncc(C[n+]2csc(CCOC(=O)CC3C4CC5CC(C4)CC3C5)c2C)c(N)n1 (stereo not drawn),3,9.8*,0,2,2,-4,-1
CCCCCCn1c(=O)n2n(c1=O)C[C@]1(OC(=O)NC3CCCC3)CN(S(=O)(=O)c3ccc(C)cc3)C[C@]1(O)C2,1,11*,3,11,10,-5,-2
N=c1c2c(ccn1CCCCc1ccccc1)Oc1ccc3ccccc3c1C2c1ccccc1 (stereo not drawn),1,1,-2,-4,3,/,/
